Data: the supplement of paper PMC8728848
The entries come from a sample that favours the strongest signals as a whole.

Assays:
Test in all cases: glycan array binding signal (z-score within array); higher = stronger binding
Settings in all cases: glycan notation: IUPAC condensed, linker removed
[1] = target: Fuc(a1-2)Gal(b1-3)GlcNAc(b1-2)Man(a1-3)[Fuc(a1-2)Gal(b1-3)GlcNAc(b1-2)Man(a1-6)]Man(b1-4)GlcNAc(b1-4)[Fuc(a1-6)]GlcNAc
In short: (§1)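 The Consortium for Functional Glycomics database supplied 3228 glycan arrays, of which those lacking an available protein sequence were dropped. The binding signal, a within-array Z-score, was averaged across arrays of the same protein sequence and across linkers. Negative scores can be read as non-binding.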

[2] = target: Fuc(a1-2)Gal(b1-4)[Fuc(a1-3)]GlcNAc(b1-2)[Fuc(a1-2)Gal(b1-4)[Fuc(a1-3)]GlcNAc(b1-4)]Man(a1-3)[Fuc(a1-2)Gal(b1-4)[Fuc(a1-3)]GlcNAc(b1-2)Man(a1-6)]Man(b1-4)GlcNAc(b1-4)GlcNAc
In short: as §1

[3] = target: Fuc(a1-2)[Gal(a1-3)]Gal(b1-3)GalNAc
In short: as §1

[4] = target: Fuc(a1-2)[Gal(a1-3)]Gal(b1-4)GlcNAc(b1-6)GalNAc
In short: as §1

[5] = target: Fuc(a1-2)[GalNAc(a1-3)]Gal(b1-4)GlcNAc
In short: as §1

[6] = target: Fuc(a1-3)[GalNAc(b1-4)]GlcNAc
In short: as §1

[7] = target: Gal(a1-3)Gal(b1-3)GlcNAc(b1-6)GalNAc
In short: as §1

[8] = target: Gal(a1-3)Gal(b1-3)[Fuc(a1-4)]GlcNAc(b1-2)Man(a1-3)[Gal(a1-3)Gal(b1-3)[Fuc(a1-4)]GlcNAc(b1-2)Man(a1-6)]Man(b1-4)GlcNAc(b1-4)GlcNAc
In short: as §1

[9] = target: Gal(a1-3)Gal(b1-4)GlcNAc(b1-6)GalNAc
In short: as §1

[10] = target: Gal(a1-3)Gal(b1-4)[Fuc(a1-3)]GlcNAc
In short: as §1

[11] = target: Gal(a1-4)Gal(b1-4)GlcNAc(b1-2)Man(a1-3)[Gal(a1-4)Gal(b1-4)GlcNAc(b1-2)Man(a1-6)]Man(b1-4)GlcNAc(b1-4)GlcNAc
In short: as §1

[12] = target: Gal(b1-3)GalNAc(a1-3)[Fuc(a1-2)]Gal(b1-4)GlcNAc
In short: as §1

[13] = target: Gal(b1-3)GlcNAc(a1-6)Gal(b1-4)GlcNAc
In short: as §1

[14] = target: Gal(b1-4)Gal
In short: as §1

[15] = target: Gal(b1-4)Glc
In short: as §1

[16] = target: Gal(b1-4)GlcNAc(b1-2)[Gal(b1-4)GlcNAc(b1-4)]Man(a1-3)[GlcNAc(b1-4)][Gal(b1-4)GlcNAc(b1-2)Man(a1-6)]Man(b1-4)GlcNAc(b1-4)GlcNAc
In short: as §1

[17] = target: Gal(b1-4)GlcNAc(b1-3)Gal(b1-4)GlcNAc(b1-2)[Gal(b1-4)GlcNAc(b1-3)Gal(b1-4)GlcNAc(b1-6)]Man(a1-6)[Gal(b1-4)GlcNAc(b1-3)Gal(b1-4)GlcNAc(b1-2)Man(a1-3)]Man(b1-4)GlcNAc(b1-4)GlcNAc
In short: as §1

[18] = target: Gal(b1-4)GlcNAc(b1-6)GalNAc
In short: as §1

[19] = target: Gal3S4S(b1-4)GlcNAc
In short: as §1

[20] = target: Gal6S(b1-4)GlcNAc6S
In short: as §1

[21] = target: GalNAc(b1-3)Gal(a1-4)Gal(b1-4)GlcNAc(b1-3)Gal(b1-4)Glc
In short: as §1

[22] = target: GalNAc(b1-4)GlcNAc(b1-2)Man
In short: as §1

[23] = target: GlcA(b1-3)GlcNAc
In short: as §1

[24] = target: GlcNAc(b1-2)[GlcNAc(b1-4)]Man(a1-3)[GlcNAc(b1-4)][GlcNAc(b1-2)Man(a1-6)]Man(b1-4)GlcNAc(b1-4)GlcNAc
In short: as §1

[25] = target: GlcNAc(b1-3)Gal(b1-4)GlcNAc(b1-2)Man(a1-3)[GlcNAc(b1-3)Gal(b1-4)GlcNAc(b1-2)Man(a1-6)]Man(b1-4)GlcNAc(b1-4)[Fuc(a1-6)]GlcNAc
In short: as §1

[26] = target: GlcNAc(b1-3)Gal(b1-4)GlcNAc(b1-2)[GlcNAc(b1-3)Gal(b1-4)GlcNAc(b1-6)]Man(a1-6)[GlcNAc(b1-3)Gal(b1-4)GlcNAc(b1-2)Man(a1-3)]Man(b1-4)GlcNAc(b1-4)GlcNAc
In short: as §1

[27] = target: GlcNAc(b1-3)Gal(b1-4)GlcNAc(b1-3)Gal(b1-4)GlcNAc(b1-2)Man(a1-3)[GlcNAc(b1-3)Gal(b1-4)GlcNAc(b1-3)Gal(b1-4)GlcNAc(b1-2)Man(a1-6)]Man(b1-4)GlcNAc(b1-4)GlcNAc
In short: as §1

[28] = target: GlcNAc(b1-3)Gal(b1-4)GlcNAc(b1-3)Gal(b1-4)GlcNAc(b1-2)Man(a1-3)[GlcNAc(b1-3)Gal(b1-4)GlcNAc(b1-3)Gal(b1-4)GlcNAc(b1-2)Man(a1-6)]Man(b1-4)GlcNAc(b1-4)[Fuc(a1-6)]GlcNAc
In short: as §1

[29] = target: GlcNAc(b1-3)Gal(b1-4)GlcNAc(b1-3)Gal(b1-4)GlcNAc(b1-3)Gal(b1-4)GlcNAc(b1-2)Man(a1-3)[GlcNAc(b1-3)Gal(b1-4)GlcNAc(b1-3)Gal(b1-4)GlcNAc(b1-3)Gal(b1-4)GlcNAc(b1-2)Man(a1-6)]Man(b1-4)GlcNAc(b1-4)[Fuc(a1-6)]GlcNAc
In short: as §1

[30] = target: GlcNAc(b1-4)GlcNAc(b1-4)GlcNAc
In short: as §1

[31] = target: Man(a1-2)Man(a1-6)[Man(a1-3)]Man(a1-6)[Man(a1-2)Man(a1-2)Man(a1-3)]Man
In short: as §1

[32] = target: Man(a1-3)[Man(a1-6)]Man(a1-6)[Man(a1-3)]Man
In short: as §1

[33] = target: Neu5Ac(a2-3)Gal(b1-3)GlcNAc(b1-3)Gal(b1-4)GlcNAc
In short: as §1

[34] = target: Neu5Ac(a2-3)Gal(b1-3)GlcNAc6S
In short: as §1

[35] = target: Neu5Ac(a2-3)Gal(b1-4)GlcNAc(b1-2)Man(a1-3)[Neu5Ac(a2-3)Gal(b1-4)GlcNAc(b1-2)Man(a1-6)]Man(b1-4)GlcNAc(b1-4)GlcNAc
In short: as §1

[36] = target: Neu5Ac(a2-3)Gal(b1-4)GlcNAc(b1-3)Gal(b1-4)GlcNAc(b1-3)GalNAc
In short: as §1

[37] = target: Neu5Ac(a2-3)Gal(b1-4)GlcNAc(b1-3)GalNAc
In short: as §1

[38] = target: Neu5Ac(a2-3)Gal(b1-4)GlcNAc(b1-6)[Gal(b1-3)]GalNAc
In short: as §1

[39] = target: Neu5Ac(a2-6)Gal(b1-4)GlcNAc(b1-2)Man(a1-6)[Gal(b1-4)GlcNAc(b1-2)Man(a1-3)]Man(b1-4)GlcNAc(b1-4)GlcNAc
In short: as §1

[40] = target: Neu5Ac(a2-6)Gal(b1-4)GlcNAc(b1-2)Man(a1-6)[GlcNAc(b1-2)Man(a1-3)]Man(b1-4)GlcNAc(b1-4)GlcNAc
In short: as §1

[41] = target: Neu5Ac(a2-8)Neu5Ac(a2-3)Gal(b1-3)GalNAc(b1-4)[Neu5Ac(a2-3)]Gal(b1-4)Glc
In short: as §1

[42] = target: Neu5Ac(a2-8)Neu5Ac(a2-3)Gal(b1-4)Glc
In short: as §1

[43] = target: Neu5Ac(a2-8)Neu5Ac(a2-8)Neu5Ac(a2-3)[Gal(b1-3)GalNAc(b1-4)]Gal(b1-4)Glc
In short: as §1

[44] = target: Neu5Ac(a2-8)Neu5Ac(a2-8)Neu5Ac(a2-3)[GalNAc(b1-4)]Gal(b1-4)Glc
In short: as §1

[45] = target: Neu5Gc(a2-3)Gal(b1-3)GlcNAc
In short: as §1

[46] = target: Neu5Gc(a2-8)Neu5Ac(a2-3)Gal(b1-4)GlcNAc
In short: as §1

B1: Lb MiSSP8 (Laccaria bicolor) (protein)
chain: MYFHTLFACATLMLITTAHASPTVINSLDSRKADLNGDVEARHAADWRRDSDWRRDSDWRRDSDWRRDSD
- glycan array binding signal (z-score) [1]: 1.26
- glycan array binding signal (z-score) [2]: 1.27
- glycan array binding signal (z-score) [3]: 0.371
- glycan array binding signal (z-score) [4]: -0.53
- glycan array binding signal (z-score) [5]: -0.502
- glycan array binding signal (z-score) [6]: 1.06
- glycan array binding signal (z-score) [7]: -0.806
- glycan array binding signal (z-score) [8]: 1.55
- glycan array binding signal (z-score) [9]: -0.599
- glycan array binding signal (z-score) [10]: -0.488
- glycan array binding signal (z-score) [11]: 10.8
- glycan array binding signal (z-score) [12]: -0.267
- glycan array binding signal (z-score) [13]: -0.136
- glycan array binding signal (z-score) [14]: -3.19
- glycan array binding signal (z-score) [15]: 0.702
- glycan array binding signal (z-score) [16]: -0.274
- glycan array binding signal (z-score) [17]: 2.86
- glycan array binding signal (z-score) [18]: -0.433
- glycan array binding signal (z-score) [19]: -0.771
- glycan array binding signal (z-score) [20]: -0.571
- glycan array binding signal (z-score) [21]: 4.15
- glycan array binding signal (z-score) [22]: -0.744
- glycan array binding signal (z-score) [23]: 3.78
- glycan array binding signal (z-score) [24]: -0.64
- glycan array binding signal (z-score) [25]: 2.31
- glycan array binding signal (z-score) [26]: 0.54
- glycan array binding signal (z-score) [27]: 2.57
- glycan array binding signal (z-score) [28]: 2.43
- glycan array binding signal (z-score) [29]: 2.57
- glycan array binding signal (z-score) [30]: 0.319
- glycan array binding signal (z-score) [31]: -0.578
- glycan array binding signal (z-score) [32]: 2.36
- glycan array binding signal (z-score) [33]: -0.868
- glycan array binding signal (z-score) [34]: -0.226
- glycan array binding signal (z-score) [35]: -0.578
- glycan array binding signal (z-score) [36]: -0.343
- glycan array binding signal (z-score) [37]: -0.122
- glycan array binding signal (z-score) [38]: 3.01
- glycan array binding signal (z-score) [39]: -0.606
- glycan array binding signal (z-score) [40]: -0.668
- glycan array binding signal (z-score) [41]: -0.336
- glycan array binding signal (z-score) [42]: -0.744
- glycan array binding signal (z-score) [43]: 1.08
- glycan array binding signal (z-score) [44]: -0.82
- glycan array binding signal (z-score) [45]: -0.571
- glycan array binding signal (z-score) [46]: -0.958
